Source: PubChem BioAssay
TRPV1 ag = human TRPV1 agonism; Q8NER1; TRPV1-expressing cells, Fluo-8 calcium influx, agonist mode; activation, % at 8.33 µM; 0.19% of 320,000 active; AID 540275; in the data active = activation above about 80%; inconclusive = between about 30% and that limit; note: 0% is about no effect
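TRPV1-expressing cells were cultured overnight at 35.5C and loaded with Fluo-8 calcium dye for 40 to 90 min at room temperature. After a 10 s baseline, compound was added and calcium influx was read kinetically for 3 min (ex 480/em 520 nm).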
TRPML1 agonist = agonists of human TRPML1 channel; activation, % (concentration not given with the values); TRPML1-expressing cells, Ca2+ dye fluorescence, FDSS; Q9GZU1; 0.12% of 410,000 active; in the data active = activation above about 50%; inconclusive = mostly about 30% to 49%; note: 0% is about no effect
Target sequence (Q9GZU1 whole entry, looked up): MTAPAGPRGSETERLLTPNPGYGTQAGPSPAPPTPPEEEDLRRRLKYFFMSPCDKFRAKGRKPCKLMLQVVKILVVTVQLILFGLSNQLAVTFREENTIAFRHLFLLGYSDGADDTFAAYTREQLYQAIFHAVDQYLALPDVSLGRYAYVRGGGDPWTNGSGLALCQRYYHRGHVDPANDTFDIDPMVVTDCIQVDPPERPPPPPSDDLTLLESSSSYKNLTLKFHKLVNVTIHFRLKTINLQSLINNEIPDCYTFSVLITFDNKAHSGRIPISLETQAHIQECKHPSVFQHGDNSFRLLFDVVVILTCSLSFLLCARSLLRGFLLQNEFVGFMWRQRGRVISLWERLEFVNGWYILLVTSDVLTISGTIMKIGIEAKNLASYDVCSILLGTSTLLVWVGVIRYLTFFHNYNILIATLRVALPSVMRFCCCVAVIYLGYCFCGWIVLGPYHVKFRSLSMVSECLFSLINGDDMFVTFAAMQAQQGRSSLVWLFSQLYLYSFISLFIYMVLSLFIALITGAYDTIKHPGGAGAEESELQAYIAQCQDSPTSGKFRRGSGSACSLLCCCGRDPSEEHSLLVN
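Kinetic FDSS Ca2+ read in Tet-induced TRPML1-DL cells (ABD Ca8 dye plus quencher, 45-90 min RT loading): baseline, then compound, then 110 s agonist window; EC80 agonist 54-4 at 4uM final added afterwards for a 110 s antagonist window.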
TRPML1 inh = human mucolipin-1 channel inhibition; Q9GZU1; TRPML1-inducible cells, Ca2+ dye fluorescence, FDSS; hits give low values; inhibition of EC80 agonist-evoked calcium signal; activity change, negative = inhibition, % (no concentration beside the values); 0.02% of 390,000 active; AID 624415; in the data active = activity change below about -50%; inconclusive = between about -30% and that limit;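 note: stimulus is agonist 54-4 at its EC80 concentration; % is set by controls: 0 for no effect and ±100 for the full control effect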
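TRPML1-DL cells, Tet-induced overnight (~16 h, 37 °C) at 1,500 cells/well, were loaded with Ca8 no-wash dye plus quencher for 45-90 min at room temperature. Compounds were pinned during FDSS kinetic reading; agonist 54-4 at EC80 (4 uM final) then added.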
TRPV1 PAM = enhances activation of the human vanilloid receptor TRPV1; 0.02% of 320,000 active; potentiation, % at 8.33 µM; TRPV1-expressing cells, Fluo-8 calcium influx, capsaicin EC20 potentiation; Q8NER1; in the data active = potentiation above about 80%; inconclusive = between about 30% and that limit; note: 0% is about no effect
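Cells expressing TRPV1 were dye-loaded with Fluo-8 and read kinetically: 10 s baseline, 3 min after compound (agonist portion), then 2 min after EC20 capsaicin (allosteric enhancer portion). Calcium-bound dye fluorescence at 480/520 nm.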
* hit, by the source's call; ? = inconclusive; . = not tested or not shown. In the library only some 0.27% were active in any assay of this set; here they are far more common.

SMILES	TRPV1 ag	TRPML1 agonist	TRPML1 inh	TRPV1 PAM
COc1ccc(NC(=O)C2CCC(C(C)(C)C)CC2)cc1S(=O)(=O)N1CCCCC1 (centres undefined)	0.9	83.8*	-1.4	-3.2
COc1ccc(NC(=O)c2ccc3ncsc3c2)cc1	91.8*	0.7	-14.3	-11.5
CCn1c(CNC(=O)C23CC4CC(CC(C4)C2)C3)nnc1SC	-4.1	0.7	-0.2	2.2
COc1cccc(SCc2noc(C(=O)NCC3CCCO3)c2C(=O)O)c1 (centres undefined)	3.7	-0.6	-4.1	4.4
CCN1CCc2c(sc(NC(=O)c3ccc(S(=O)(=O)N(C)c4ccccc4)cc3)c2C(=O)NC)C1	?	60.7*	0.4	13.4
CCCOc1ccc(/C=C/c2[nH]c(=O)[nH]c(=O)c2[N+](=O)[O-])cc1OCC	1.9	0.5	-14.5	?
CCCCNC(=O)CCc1c(C)nc2c(c(C)nn2-c2ccccc2)c1C	93.7*	1.8	-13.6	-0.7
CCC1(C)CC(=O)c2c(ccc3oc(C(=O)NCc4ccccc4)c(C)c23)O1 (centres undefined)	.	50.4*	-15.8	.
O=C(CCc1ccccc1)N1CCCC(Nc2ccc(F)cc2)C1 (centres undefined)	87.4*	0.4	28.9	15.6
CN1CCSc2ccc(C(=O)Nc3cccc(F)c3)cc21	?	0.7	?	19.6
Cc1ccc2nc(NC(=O)c3ccc4ncsc4c3)sc2c1	?	-0.8	-12.1	9.0
CCC(=O)N(CCc1ccccc1)Cc1cc2cccc(C)c2[nH]c1=O	87.8*	.	.	22.1
O=C(Nc1ccc(Br)cc1)c1ccc2ncsc2c1	?	-0.3	11.3	-0.5
S=c1[nH]nc(COc2ccccc2)n1/N=C/c1c(Cl)cccc1Cl	5.2	1.0	27.4	-3.8
CCCCCCCC1CC(CSc2ncn[nH]2)OC1=O (centres undefined)	?	-1.1	4.1	-7.6
CC(C)CC(c1nnnn1Cc1cccs1)N1CCN(c2nc3ccccc3s2)CC1 (centres undefined)	1.4	73.8*	-11.0	-5.1
COc1ccc(C(=O)NC(c2ccc(OC)c(OC)c2)c2cc(Cl)c3cccnc3c2O)cc1 (centres undefined)	.	1.1	.	.
NC(=O)c1ccc(Oc2ccc(Cl)c3ccccc23)c([N+](=O)[O-])c1	?	0.8	17.9	-18.3
O=C(CCc1ccncc1)N1CCCC(Nc2ccc(F)cc2)C1 (centres undefined)	14.2	0.8	-8.7	-13.0
CC(=O)Nc1ccc(Nc2nc(C)nc3c2oc2ccccc23)cc1	2.4	2.9	24.5	?
CCCCN1C(=O)C(CC(=O)NCc2cccs2)CC(C(=O)N(C)C)=C1C (centres undefined)	.	0.2	-53.4*	.
CC(=O)NCCCc1nc2ccccc2n1Cc1cc(C)ccc1C	89.0*	1.3	-24.4	2.3
COc1cccc(C2/C(=C(\O)c3ccc4c(c3)OCCO4)C(=O)C(=O)N2CCCN2CCOCC2)c1OC (centres undefined)	2.6	-0.2	-0.2	4.2
Cc1ccc(S(=O)(=O)Nc2cc(C(F)(F)F)ccc2N2CCOCC2)c(C)c1	22.8	63.6*	1.3	-7.7
COc1ccc(C(=O)O/N=C(\N)c2ccc(Br)cc2)cc1	6.3	-0.2	-7.8	-36.8
SMILES	TRPV1 ag	TRPML1 agonist	TRPML1 inh	TRPV1 PAM
CCOC(=O)[C@H]1[C@H]2COc3ccc(Cl)cc3[C@@H]2N2C(=O)c3cc(F)c(F)cc3NC(=O)[C@@]12C	81.1*	0.2	-9.0	17.5
COc1ccc(-c2nc3ccc(C)cn3c2NCc2ccc3c(c2)OCO3)cc1	81.2*	0.0	6.8	5.4
Cc1ccc(S(=O)(=O)/N=C2/NC(=O)/C(=C/c3cc([N+](=O)[O-])ccc3O)S2)cc1	-0.5	67.3*	0.9	0.4
CCN(C(=O)COC(=O)c1ccc[nH]c1=O)c1cccc2ccccc12	.	-0.9	-6.3	.
CC(=O)c1ccc(Nc2ncnc3c2oc2ccccc23)cc1	87.8*	0.6	4.7	-10.6
COC(=O)c1ccc(CNC(=O)COC(=O)CCC2CCCC2)cc1	84.0*	1.2	-5.0	-27.1
CCCn1c(SC(C)C(=O)N2CCOCC2)nc2ccc(Br)cc2c1=O (centres undefined)	83.3*	-0.1	-4.4	-6.8
CN(C)C=Nc1c(Br)cc(Br)c2nonc12	?	61.8*	-5.7	-9.1
CCOC(=O)c1c(NC(=O)C2CCN(S(=O)(=O)c3cccs3)CC2)sc(C)c1C	7.5	-0.4	22.8	-2.4
CSc1ccccc1NC(=O)CN(C1CCCCC1)S(C)(=O)=O	0.5	0.1	-9.7	-15.8
Cc1ccc2c(/C=C/c3ccc(N(C)C)cc3)ccnc2c1C	.	19.4	.	.
COc1ccc(CCNc2ncnc3c2c(-c2ccccc2)cn3-c2ccc(F)cc2)cc1OC	.	63.9*	-22.0	.
CCC1OC(C)Cc2[nH][nH]c(=O)c21 (centres undefined)	.	-0.3	.	.
O=C(O)C1=C[C@H](c2coc3ccccc3c2=O)C[C@H](OCCCCO)O1	-0.4	0.0	-11.7	0.4
O=Cc1c[nH]c2cccc(OCc3ccccc3)c12	-0.5	0.4	-3.6	1.6
COc1ccc(CCNc2nc(-c3cccnc3)nc3ccccc23)cc1OC	86.0*	0.4	-8.7	-18.9
O=C(CCSCc1ccccc1F)NCc1ccc(F)cc1	82.1*	2.0	24.6	5.9
Cc1[nH]c2ccccc2c1/C=C/c1nccc2ccccc12	.	19.9	.	.
O=C(NCCN1CCCCC1)c1c(O)c2ccccc2[nH]c1=O	-1.5	0.5	-6.4	1.5
Cc1ccc(Nc2nc(-c3cccnc3)nc3ccccc23)cc1	95.1*	5.5	0.4	2.9
COc1ccc(CN(C2CCCCC2C)S(=O)(=O)c2ccc(S(=O)(=O)N(C)C)cc2)cc1OC (centres undefined)	8.3	133.9*	-25.0	6.8
CC(C)c1ccc(NC2CCCN(C(=O)c3ccnc(Cl)c3)C2)cc1 (centres undefined)	90.9*	0.1	12.9	-12.4
Cc1ccc2nc(NC(=O)c3ccc4c(c3)OCO4)sc2c1	81.8*	-0.2	6.0	3.0
O=C(Nc1cccc([N+](=O)[O-])c1)c1ccc(-c2ccccc2)cc1	86.9*	0.0	1.9	16.7
CCCCc1ccc(NC(=O)Nc2cccnc2)cc1	85.0*	-0.6	1.0	6.2
CC(C)(C)OC(=O)N1CCC(c2c(C(=O)N3CCCCC3)cnn2-c2ccc(F)cc2F)CC1	.	0.3	-11.7	.
O=C(c1ccc(-n2c(SCc3cccc(F)c3)nc3ccccc3c2=O)cc1)N1CCOCC1	87.5*	-0.1	-2.2	-8.8
Cc1ccc(CSCC(=O)NCc2ccc(F)cc2)cc1	82.0*	-1.4	-14.1	-1.9
COCCn1c(-c2ccc(OC)cc2)nc2ccccc21	0.0	4.5	11.0	-6.7
